Assay results taken from PubChem BioAssay (NCATS).
Several values for one entry are separate records, joined by “and”; a condition that tells them apart may be missing. Equal values may be shown once. Inconclusive results are not listed. Activity calls are given as the source filed them. The call rests on the fitted dose curve; in most records, active means well fitted curve in the direction sought with a large enough effect; inconclusive means small, poorly fitted or top-dose-only effect, or another doubt; inactive means no such curve, though single readings can be large; an effect the other way counts as inactive or inconclusive.

Assays:
[1] = target: Furin (Homo sapiens) (UniProt P09958); assay: Furin counterscreen qHTS for Zika virus inhibitors (AID 1347149); further: nearly all actives have a fitted effect of over 70% in size; further: potency means the concentration at half of the fitted maximal effect;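 on activity change, negative = inhibition: purified recombinant full-length human furin enzyme at 5 nM; fluorescence gain from furin cutting a BOC-RVRR-AMC peptide substrate over 15 min; top concentration of the series differs between compounds; plate controls were no-inhibitor control for no effect and no-enzyme control for full effect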
In short: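 Counterscreen measures cleavage of 2 microM BOC-RVRR-AMC, below its ~15 microM Km, by 5 nM full-length human furin at pH 7.0 after a 15-min compound preincubation. Inhibition derives from the 15-min fluorescence increase at 37C.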

[2] = system: Zika virus NS2B-NS3 protease; assay: Primary screen GU AMC qHTS for Zika virus inhibitors (AID 1347154); further: nearly all actives have a fitted effect of over 70% in size; further: potency means the concentration at half of the fitted maximal effect;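 on activity change, negative = inhibition: 0% = no-inhibitor control and -100% = no-enzyme control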
In short: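 Unlinked Zika NS2B hydrophilic domain–NS3 protease complex at 25 nM in 10 mM Tris-HCl pH 8.0, 0.01% Tween 20, with an AMC peptide substrate. Fluorescence change (340/450 nm) over 15 min at room temperature, normalized to controls, fitted to 4-parameter Hill.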

[3] = Confirmatory screen GU Rhodamine qHTS for Zika virus inhibitors qHTS (AID 1347157);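 further: plate controls were no-inhibitor wells for no effect and no-enzyme wells for full effect; nearly all actives have a fitted effect of over 70% in size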
In short: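 Buffer 10 mM Tris-HCl pH 8.0, 0.01% Tween 20. Unlinked protease 25 nM; compound preincubation 15 min, RT, protected from light. Substrate Rhod110, 1.5 microM; ~15% conversion in 15 min.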

[4] = Confirmatory screen NINDS Rhodamine qHTS for Zika virus inhibitors (AID 1347161); further: nearly all actives have a fitted effect of over 60% in size; further: potency means the concentration at half of the fitted maximal effect;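 on activity change, negative = inhibition: purified Zika NS2B-NS3 protease with linked NS2B cofactor domain and Rhodamine110 peptide substrate; plate controls were no-inhibitor control for no effect and no-enzyme control for full effect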
In short: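 Purified linked NS2B-NS3 protease (NS2B hydrophilic domain joined to NS3 protease by flexible linker), 25 nM in 10 mM Tris-HCl pH 8.0, 0.01% Tween 20. Compounds titrated, 15 min preincubation at room temperature; 1.5 microM Rhodamine110 substrate, FITC fluorescence change over 15 min.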

[5] = Tertiary RLuc qRT-PCR qHTS assay for Zika virus inhibitors (AID 1347169); further: nearly all actives have a fitted effect of over 55% in size; further: potency means the concentration at half of the fitted maximal effect; on activity change, negative = inhibition: top concentration of the series differs between compounds; on the % scale 0 is the no-effect control and ±100 the full control effect
In short: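 Luminescence read-out: live-cell Renilla luciferase substrate applied to infected Vero cells, signal measured after 1-1.5 hrs. Cells had received compound before ZIKV-RLuc (Cambodian strain, MOI 1-2) infection and were incubated 48-72 hrs at 37 degrees C.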

[6] = qHTS of pediatric cancer cell lines to identify multiple opportunities for drug repurposing: Confirmatory screen for Rh30 cells (AID 1347126); further: potency means the concentration at half of the fitted maximal effect; nearly all actives have a fitted effect of over 55% in size
In short: (§1)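 Viability after 48 h compound treatment at 37C, 500-1,000 cells/well, read as ATP luminescence with CellTiter-Glo. Primary screens used 11-point (MIPE, 0.78 nM-46 µM) or 8-point (NPC, 0.59 nM-46 µM) final concentrations; follow-up screens used 11-point dilutions.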

[7] = system: Zika virus NS2B-NS3 protease (linked construct); assay: Confirmatory screen NINDS AMC qHTS for Zika virus inhibitors (AID 1347152); further: nearly all actives have a fitted effect of over 70% in size; further: potency means the concentration at half of the fitted maximal effect;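 on activity change, negative = inhibition: AMC fluorescence gain from cleaved Bz-Nle-KRR-AMC substrate over 15 min; top concentration of the series differs between compounds; 0% = no-inhibitor control and -100% = no-enzyme control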
In short: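 Linked NS2B-NS3 1 nM, Tris pH 8.0/0.01% Tween 20; cpd 15 min RT dark; + Nle-KRR-AMC 10 µM (Km 18.3 µM); read 0 and 15 min, 340/450 nm; %inh vs controls, 4-param Hill.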

[8] = system: Zika virus NS2B-NS3 protease (unlinked complex); assay: Confirmatory screen GU AMC qHTS for Zika virus inhibitors (AID 1347153); further: nearly all actives have a fitted effect of over 70% in size; further: potency means the concentration at half of the fitted maximal effect;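 on activity, negative = inhibition: percent inhibition with 0% = no inhibitor control and 100% = no enzyme control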
In short: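 Unlinked enzyme 25 nM, Tris pH 8.0/0.01% Tween 20; cpd 15 min RT, dark; + AMC substrate 10 µM (Km 18.3 µM); 340/450 nm read at t0 and 15 min; % inhibition → 4-param fit.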

[9] = system: Zika virus NS2B-NS3 protease (linked); assay: 384 well plate NINDS AMC confirmatory qHTS for Zika virus inhibitors (AID 1347163); conditions: Recombinant NS2B-NS3 protease, Ac-VKTGKR-AMC fluorescence; further: potency means the concentration at half of the fitted maximal effect; nearly all actives have a fitted effect of over 50% in size
In short: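 Enzyme (5, 30 or 60 nM final) first met test compounds for ~15 min. The AMC-tagged peptide Ac-VKTGKR-AMC followed at 30 microM. Fluorescence was then recorded at 25 min and scaled against no-enzyme and no-inhibitor wells.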

[10] = system: Zika virus NS2B-NS3 protease (linked construct); assay: 384 well plate NINDS Rhodamine confirmatory qHTS for Zika virus inhibitors (AID 1347164); conditions: rhodamine-110 peptide substrate fluorescence;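 further: fluorescence from protease cleavage of Ac-LKRR-rhodamine 110 substrate; potency means the concentration at half of the fitted maximal effect; nearly all actives have a fitted effect of over 65% in size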
In short: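 Fluorescence read at ex 485 nm/em 538 nm, 25 min after adding 10 microM Ac-LKRR-Rd substrate at room temperature in the dark; signal normalized to no-enzyme and no-inhibitor controls. Enzyme final 5, 30 or 60 nM; compounds, ~15 min preincubation.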

[11] = Vero cells viability qHTS for Zika virus inhibitors (AID 1347167); further: potency means the concentration at half of the fitted maximal effect
In short: (§2)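 qHTS titration; 24-48 h compound exposure, 37 degrees C/5% CO2; DMEM, 4% FBS; CellTiter Glo ATP luminescence.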

[12] = HepG2 cells viability qHTS for Zika virus inhibitors (AID 1347168); further: potency means the concentration at half of the fitted maximal effect
In short: as §2

[13] = system: Zika virus NS2B-NS3 protease (unlinked); assay: Optimization of GU AMC qHTS for Zika virus inhibitors: Unlinked NS2B-NS3 protease assay (AID 1347151); further: nearly all actives have a fitted effect of over 80% in size; further: potency means the concentration at half of the fitted maximal effect;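 on activity change, negative = inhibition: 0% = no-inhibitor control and -100% = no-enzyme control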
In short: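 Fluorescence read-out (340 nm ex / 450 nm em) of AMC peptide cleavage, taken immediately and after 15 min at room temperature (~20% conversion). Enzyme was the unlinked NS2B–NS3 complex at 25 nM in Tris pH 8.0 buffer.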

[14] = target: Lysine-specific demethylase 5B (Homo sapiens) (UniProt Q9UGL1); assay: Optimization screen for KDM5B Histone Demethylases FDH coupled qHTS against the LOPAC library (AID 1347166); conditions: KDM5B demethylation, FDH-coupled NADH fluorescence (FDH is formaldehyde dehydrogenase); at 57.5 µM (top of the series); further: 0% is about no effect
In short: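 KDM5BDeltaAP (200nM final) in 50mM HEPES pH 7.5, 0.01% Tween-20 was preincubated with compound for 10 min at room temperature. A substrate mix of 12.5uM H3K4Me3, 25uM a-ketoglutarate, ascorbate, Fe2+, NAD+ and formaldehyde dehydrogenase was then added. NADH fluorescence (340/450 nm) was read initially and after 30 min.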

[15] = qHTS of pediatric cancer cell lines to identify multiple opportunities for drug repurposing: Confirmatory screen for Rh18 cells (AID 1347125); further: on the % scale 0 is the no-effect control and ±100 the full control effect; nearly all actives have a fitted effect of over 55% in size
In short: as §1

[16] = system: Zika virus NS2B-NS3 protease (unlinked complex); assay: Primary screen GU Rhodamine qHTS for Zika virus inhibitors: Unlinked NS2B-NS3 protease assay (AID 1347159); further: nearly all actives have a fitted effect of over 60% in size; further: potency means the concentration at half of the fitted maximal effect; on activity change, negative = inhibition: on the % scale 0 is the no-effect control and ±100 the full control effect
In short: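 Unlinked NS2B/NS3, 25 nM; Rhod110 peptide, 1.5 microM; compounds, up to 114 microM. Reaction run 15 min at RT in 10 mM Tris-HCl pH 8.0, 0.01% Tween 20; kinetic fluorescence change fitted with a 4-parameter Hill model.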

[17] = qHTS of pediatric cancer cell lines to identify multiple opportunities for drug repurposing: Confirmatory screen for OHS-50 cells (AID 1347128); further: nearly all actives have a fitted effect of over 55% in size; further: potency means the concentration at half of the fitted maximal effect
In short: as §1

Furin (Homo sapiens), sequence (P09958 whole entry, looked up): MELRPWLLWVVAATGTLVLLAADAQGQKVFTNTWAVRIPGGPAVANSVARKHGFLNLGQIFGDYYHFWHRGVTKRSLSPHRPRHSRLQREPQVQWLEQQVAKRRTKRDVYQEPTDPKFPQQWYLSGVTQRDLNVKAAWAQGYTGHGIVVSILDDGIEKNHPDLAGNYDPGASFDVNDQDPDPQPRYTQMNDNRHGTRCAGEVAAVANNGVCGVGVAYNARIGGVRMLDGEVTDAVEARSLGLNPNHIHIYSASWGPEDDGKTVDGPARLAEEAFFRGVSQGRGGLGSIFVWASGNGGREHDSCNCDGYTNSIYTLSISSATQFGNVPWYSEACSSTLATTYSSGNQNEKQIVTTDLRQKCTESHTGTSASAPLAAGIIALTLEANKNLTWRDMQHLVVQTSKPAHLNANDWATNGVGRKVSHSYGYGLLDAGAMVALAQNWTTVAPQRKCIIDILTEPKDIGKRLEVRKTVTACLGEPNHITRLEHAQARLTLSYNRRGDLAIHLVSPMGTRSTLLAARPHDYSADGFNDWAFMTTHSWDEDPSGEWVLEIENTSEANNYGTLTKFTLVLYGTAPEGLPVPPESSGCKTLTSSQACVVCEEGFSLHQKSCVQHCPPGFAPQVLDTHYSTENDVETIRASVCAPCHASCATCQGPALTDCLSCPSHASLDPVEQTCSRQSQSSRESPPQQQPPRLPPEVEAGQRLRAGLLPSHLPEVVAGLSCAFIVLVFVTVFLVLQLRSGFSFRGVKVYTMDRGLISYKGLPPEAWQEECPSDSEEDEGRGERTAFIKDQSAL
Lysine-specific demethylase 5B (Homo sapiens), sequence (Q9UGL1 whole entry, looked up): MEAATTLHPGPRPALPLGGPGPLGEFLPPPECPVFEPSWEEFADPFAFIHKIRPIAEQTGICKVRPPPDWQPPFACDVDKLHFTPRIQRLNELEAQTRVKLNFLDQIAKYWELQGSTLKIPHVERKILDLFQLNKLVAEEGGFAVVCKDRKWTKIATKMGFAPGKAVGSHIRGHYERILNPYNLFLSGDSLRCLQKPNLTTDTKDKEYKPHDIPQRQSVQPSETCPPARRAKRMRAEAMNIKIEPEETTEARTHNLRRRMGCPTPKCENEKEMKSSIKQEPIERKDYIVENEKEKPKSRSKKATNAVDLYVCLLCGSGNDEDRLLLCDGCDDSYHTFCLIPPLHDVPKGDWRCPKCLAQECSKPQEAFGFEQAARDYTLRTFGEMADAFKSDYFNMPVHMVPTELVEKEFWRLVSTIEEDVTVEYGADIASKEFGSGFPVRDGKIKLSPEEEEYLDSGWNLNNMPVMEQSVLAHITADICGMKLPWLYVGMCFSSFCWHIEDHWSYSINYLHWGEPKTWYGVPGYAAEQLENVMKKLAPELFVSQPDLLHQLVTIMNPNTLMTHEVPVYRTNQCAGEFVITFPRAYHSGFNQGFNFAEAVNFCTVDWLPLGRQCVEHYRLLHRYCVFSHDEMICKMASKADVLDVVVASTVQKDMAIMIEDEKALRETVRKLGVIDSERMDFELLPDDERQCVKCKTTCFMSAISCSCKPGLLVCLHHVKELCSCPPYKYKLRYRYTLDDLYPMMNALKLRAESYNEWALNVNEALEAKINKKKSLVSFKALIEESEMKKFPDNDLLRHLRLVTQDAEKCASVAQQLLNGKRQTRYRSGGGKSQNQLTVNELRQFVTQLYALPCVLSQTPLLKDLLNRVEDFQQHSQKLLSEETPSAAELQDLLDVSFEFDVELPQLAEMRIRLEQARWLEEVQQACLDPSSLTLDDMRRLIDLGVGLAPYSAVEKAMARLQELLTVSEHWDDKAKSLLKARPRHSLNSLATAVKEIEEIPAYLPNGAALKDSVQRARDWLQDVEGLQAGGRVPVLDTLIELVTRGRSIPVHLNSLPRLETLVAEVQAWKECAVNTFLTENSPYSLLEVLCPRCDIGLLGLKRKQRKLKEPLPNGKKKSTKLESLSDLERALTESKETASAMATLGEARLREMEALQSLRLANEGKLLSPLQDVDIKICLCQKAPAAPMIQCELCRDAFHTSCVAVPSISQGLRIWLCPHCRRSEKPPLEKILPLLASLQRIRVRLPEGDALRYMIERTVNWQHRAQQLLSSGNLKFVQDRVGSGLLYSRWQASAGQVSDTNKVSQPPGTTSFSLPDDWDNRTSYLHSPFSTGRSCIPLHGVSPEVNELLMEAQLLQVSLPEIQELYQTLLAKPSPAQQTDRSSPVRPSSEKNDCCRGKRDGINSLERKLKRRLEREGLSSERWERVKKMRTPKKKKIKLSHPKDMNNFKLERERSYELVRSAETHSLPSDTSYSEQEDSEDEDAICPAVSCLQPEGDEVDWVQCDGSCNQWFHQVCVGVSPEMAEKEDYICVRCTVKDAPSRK

CC(C)(Sc1cc(C(C)(C)C)c(O)c(C(C)(C)C)c1)Sc1cc(C(C)(C)C)c(O)c(C(C)(C)C)c1
inactive: Potency [1] | Potency [2] | outcome [3] | Potency [4] | activity change, negative = inhibition [5] -19.1% [at 0.566 µM]

CO[C@@]12[C@H](COC(N)=O)C3=C(C(=O)C(C)=C(N)C3=O)N1C[C@@H]1N[C@@H]12
active: Potency [6] 9.27 µM
inactive: Potency [2]

O=C(O)c1ccc(-n2nc(-c3ccccc3O)nc2-c2ccccc2O)cc1
active: Potency [4] 11 µM | Potency [9] 112 µM | Potency [10] 35.5 µM | Potency [5] 13.1 µM
inactive: Potency [1] | Potency [7] | Potency [8] | Potency [2] | Potency [11] | Potency [12]

O=C(O)C1CCCN(CCC=C(c2ccccc2)c2ccccc2)C1 (configuration not stated)
inactive: Potency [13] | Potency [2] | activity, negative = inhibition [14] -3.3%

COc1cc2c(Nc3ccc(Br)cc3F)ncnc2cc1OCC1CCN(C)CC1
inactive: Potency [15] | Potency [2] | Potency [16]

CCN[C@H]1C[C@H](C)S(=O)(=O)c2sc(S(N)(=O)=O)cc21
inactive: Potency [2]

COc1c(N2CCNC(C)C2)c(F)cc2c(=O)c(C(=O)O)cn(C3CC3)c12 (configuration not stated)
inactive: Potency [4] | Potency [11] | Potency [12] | Potency [5]
active: Potency [1] 24.1 µM and 27.1 µM | Potency [7] 27.1 µM and 30.4 µM | Potency [2] 16.1 µM and 24.1 µM

CCOC(=O)c1ccc(OC(=O)CCCCCN=C(N)N)cc1
inactive: Potency [2]

CNC1CCCN(c2c(F)cc3c(=O)c(C(=O)O)cn(C4CC4)c3c2OC)C1 (configuration not stated)
active: Potency [1] 7.62 µM and 24.1 µM | Potency [7] 27.1 µM | Potency [2] 25.6 µM
inactive: Potency [8] | Potency [4] | Potency [11] | Potency [12] | Potency [5]

CN(C)CCc1c[nH]c2ccc(CS(=O)(=O)N3CCCC3)cc12
inactive: Potency [2]

CCCc1nc(C)c2c(=O)[nH]c(-c3cc(S(=O)(=O)N4CCN(CC)CC4)ccc3OCC)nn12
inactive: Potency [1] | Potency [7] | Potency [8] | Potency [4] | Potency [11] | Potency [12] | Potency [5]

CNC(=O)c1cc(Oc2ccc(NC(=O)Nc3ccc(Cl)c(C(F)(F)F)c3)cc2)ccn1
inactive: Potency [1] | Potency [2]
active: Potency [17] 18.5 µM | Potency [13] 9.87 µM | Potency [16] 8.91 µM | Potency [4] 25.5 µM | Potency [11] 7.58 µM | Potency [12] 33.9 µM

OCc1ccc(-c2nn(Cc3ccccc3)c3ccccc23)o1
active: Potency [1] 27.1 µM | Potency [13] 23.8 µM | Potency [7] 24.1 µM | Potency [8] 24.1 µM | Potency [2] 30.4 µM | Potency [12] 11.7 µM
inactive: Potency [11]

CCC(=O)O[C@]1(C(=O)SCF)[C@H](C)C[C@H]2[C@@H]3C[C@H](F)C4=CC(=O)C=C[C@]4(C)[C@@]3(F)[C@@H](O)C[C@@]21C
inactive: Potency [17] | Potency [2]

COc1ccc2cc3[n+](cc2c1OC)CCc1cc2c(cc1-3)OCO2
inactive: Potency [2]

CN1CCN(c2c(F)cc3c(=O)c(C(=O)O)cn(CCF)c3c2F)CC1
inactive: Potency [2]
